Laboratory results published in the supplement of paper PMC10498489.
In all, about 2,300 compounds went through this assay and about 330 (14%) showed activity. Only a sample is shown. Unmarked numbers belong to inactive results.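 How the source made its calls: active = median modified Z-score above 1.96; inactive = 1.96 or below.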

test system: HepG2 Srxn1-GFP reporter cells (+30 nM CDDO-Me); assay: Srxn1-GFP intensity median modified Z-score relative to plate median; higher = stronger NRF2 / oxidative stress reporter activation, active = hit call of the paper; conditions: 10 µM; exposure time: 24h
Summary of the method: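 The modified Z-score of GFP intensity was computed per plate, and the median over replicates is reported. HepG2 Srxn1-GFP BAC reporter cells in three replicate plates were treated for 24 h with compound at 10 μM plus an NRF2 activator at 30 nM (≤0.1% DMSO). Per-cell cytoplasmic GFP came from confocal images, excluding those with under 100 cells, and scaling used 1.4826 × median absolute deviation.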

SMILES | Srxn1-GFP intensity median modified Z-score
CCN(C)C(=O)Oc1cccc([C@H](C)N(C)C)c1 [euspeclibcmpd2067] | -0.306
COC[C@]12CN(C=O)C3[C@@H]4[C@H](OC)C1[C@]3(C1CC3(O)C(OC)C(O)[C@]4(OC(C)=O)C1C3OC(=O)c1ccccc1)[C@@H](OC)C[C@H]2O (stereo partly specified) [euspeclibcmpd1413] | -0.00565
COc1cc2c3cc1Oc1c(OC)c(OC)cc4c1[C@@H](Cc1cccc(c1)Oc1ccc(c(O)c1)C[C@@H]3N(C)CC2)N(C)CC4 [euspeclibcmpd1812] | 2.31 (active)
COc1cc2c(cc1O)CC1c3c(cc(O)c(OC)c3-2)CCN1C (stereo unspecified) [euspeclibcmpd1326] | -0.347
COc1ccc2c(c1O)-c1c(OC)c(OC)cc3c1[C@H](C2)N(C)CC3 [euspeclibcmpd1537] | -0.343
O=C(NC(O)C(Cl)(Cl)Cl)NC(O)C(Cl)(Cl)Cl (stereo unspecified) [euspeclibcmpd2304] | 0.189
c1ccc2nc(N3CCNCC3)ccc2c1 [euspeclibcmpd578] | -0.285
C[C@@H]1CC(Cl)CCC1C(=O)OC(C)(C)C (stereo partly specified) [euspeclibcmpd1756] | -0.159
CNC(C)(C)Cc1ccccc1 [euspeclibcmpd691] | 0.194
C[N+]1(C)CCc2cc3c(cc2[C@H]1C1OC(=O)c2c1ccc1c2OCO1)OCO3 (stereo partly specified) [euspeclibcmpd1466] | 2.41 (active)
CN1CCc2cc3c(cc2[C@H]1C1OC(=O)c2c1ccc1c2OCO1)OCO3 (stereo partly specified) [euspeclibcmpd1552] | -0.0938
C#CCN(C)C(C)Cc1ccccc1 (stereo unspecified) [euspeclibcmpd993] | -0.386
CCC1(CO)C(=O)NC(=O)NC1=O | 1.07
COc1cc2occc2c2oc(=O)ccc12 [euspeclibcmpd1717] | -0.121
NCC(=O)c1ccccc1 [euspeclibcmpd1673] | 3.04 (active)
O=C(O)Cc1ccccc1 [euspeclibcmpd2440] | -0.295
NCCc1ccccc1 [euspeclibcmpd2078] | 0.0184
C[N+]1([O-])C2CCC1CC(OC(=O)C(CO)c1ccccc1)C2 (stereo unspecified) [euspeclibcmpd2322] | -0.247
C=CCC1(C(C)CCC)C(=O)NC(=S)NC1=O (stereo unspecified) [euspeclibcmpd2148] | -0.0652
O=P1(NCCBr)OCCCN1CCCl (stereo unspecified) | 0.805
CNCC(O)c1ccc(O)cc1 (stereo unspecified) [euspeclibcmpd1199] | 0.983
COC(=O)C1=CO[C@@H](C)C2CN3CC[C@]4(C(=O)Nc5ccccc54)C3C[C@H]12 (stereo partly specified) [euspeclibcmpd2321] | -0.26
CCCN(CCC)CCc1cccc2[nH]c(O)cc12 [euspeclibcmpd2384] | -0.25
CCN(C(C)=O)c1cccc(-c2ccnc3c(C#N)cnn23)c1 [euspeclibcmpd886] | -0.312
CC1(C)C(C=C(Cl)Cl)C1C(=O)OCc1cccc(Oc2ccccc2)c1 (stereo unspecified) [euspeclibcmpd989] | -0.481
CC(N)Cc1ccc(O)cc1 (stereo unspecified) [euspeclibcmpd2033] | -0.0916

SMILES | Srxn1-GFP intensity median modified Z-score
O=C1c2ccccc2C(=O)c2ccccc21 [euspeclibcmpd2403] | -0.277
O=C1C(=O)c2ccccc2-c2ccccc21 | 0.845
O=C1C=CC(=O)c2ccccc21 [euspeclibcmpd1754] | 32.6 (active)
O=c1c(O)c(-c2ccc(O)c(O)c2)oc2c(O)c(O)cc(O)c12 [euspeclibcmpd1684] | -0.455
C[C@]12CCC3C(CC[C@H]4C[C@@H](O)CC[C@]34C)C1CCC2=O (stereo partly specified) [euspeclibcmpd2371] | -0.083
N[C@H](CO)Cc1ccccc1 [euspeclibcmpd1743] | -0.578
CC(=O)Nc1cc([As](=O)(O)O)ccc1O [euspeclibcmpd2446] | 0.0429
O=[N+]([O-])c1cc([As](=O)(O)O)ccc1O [euspeclibcmpd2449] | 14.6 (active)
O=[N+]([O-])c1ccc([As](=O)(O)O)cc1 [euspeclibcmpd2468] | 0.0717
c1cncc(C2=NCCC2)c1 [euspeclibcmpd2209] | 0
COc1ccc(/C=C/c2cc(O)cc(O)c2)cc1 [euspeclibcmpd1373] | 0.31
COc1cc2c(cc1OC)[C@@]13CCN4CC5=CCOC6CC(=O)N2C1[C@H]6[C@H]5C[C@H]43 (stereo partly specified) [euspeclibcmpd1053] | 1.74
C=CCN1CCC23c4c5ccc(O)c4OC2C(=O)CC[C@@]3(O)[C@H]1C5 (stereo partly specified) [euspeclibcmpd455] | -0.148
CC(CCc1ccccc1)NC(C)C(O)c1ccc(O)cc1 (stereo unspecified) [euspeclibcmpd217] | 6.08 (active)
CC(Cc1ccc(O)cc1)NCC(O)c1cc(O)cc(O)c1 (stereo unspecified) [euspeclibcmpd366] | 0.124
C[C@@H]([C@H](O)c1ccccc1)N(C)C [euspeclibcmpd1255] | 0.2
CC1(C)C(C=C(Cl)Cl)C1C(=O)OC(C#N)c1cccc(Oc2ccccc2)c1 (stereo unspecified) [euspeclibcmpd1141] | -0.358
O=C(COc1ccc(Br)cc1Cl)N1CCN(Cc2ccc3c(c2)OCO3)CC1 | 0.363
O=C(COc1ccc2ccccc2c1)N1CCN(Cc2ccc3c(c2)OCO3)CC1 | 4.61 (active)
C=CCc1ccc2c(c1)OCO2 [euspeclibcmpd1477] | -0.318
CCOP(=S)(OCC)Oc1nc(Cl)c(Cl)cc1Cl [euspeclibcmpd1024] | 0.883
COc1cccc2c1cc([N+](=O)[O-])c1c(C(=O)O)cc3c(c12)OCO3 [euspeclibcmpd2326] | 0.769
COC(C)CC(=O)Nc1ccc([N+](=O)[O-])c(C(F)(F)F)c1 (stereo unspecified) | 1.79
N=c1ccc(C(N)=O)c[nH]1 [euspeclibcmpd1777] | 0.117
CN1C2CC[C@@H]1C[C@@H](OC(=O)C(CO)c1ccccc1)C2 (stereo partly specified) [euspeclibcmpd2101] | 0.179
